Screens from PubChem BioAssay.
Sampled rows, rich in hits. Any-hit rate of the full collection: about 1.9%.
RXFP1 antag – qHTS Assay for Antagonists of the Relaxin Receptor RXFP1; Relaxin receptor 1 (Homo sapiens), Q9HBX9; HEK293-RXFP1, relaxin-stimulated cAMP HTRF, 30 min; stronger effect = lower value; activity change, negative = inhibition, % at 57.5 µM; 0.59% of 350,000 active; AID 1259400, 2018;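 active means activity change of -60% or lower, but not beyond a set lower limit; inconclusive means change between -60% and -40%, or beyond the set limit; inactive means change above -40%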; further: on the % scale 0 is the no-effect control and ±100 the full control effect
RXFP1 agonist – qHTS Assay for Agonists of the Relaxin Receptor RXFP1; HEK293T-RXFP1 cAMP TR-FRET, 30 min; response scale: percent of porcine relaxin response, buffer zero; AID 2676, 2010; 0.3% of 370,000 active; Potency, µM (doses to about 57.5 µM), inactives show at the highest dose activation, actives largely listed as activators; further: potency means the concentration at half of the fitted maximal effect; on the % scale 0 is the no-effect control and ±100 the full control effect; nearly all actives have a fitted effect of over 60% in size
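cAMP rise read by TR-FRET after 30 min, 37C compound exposure (up to 58 uM) in RXFP1-transfected HEK293 cells with Ro 20174 present. EC50 from Hill-equation fits, with 29 nM porcine relaxin as 100% and buffer as basal.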
IL-2 act – qHTS of IL-2 Activators; IL-2 activation reporter assay, cell-based qHTS; stimulated with anti-CD3/CD4/CD28 beads; in transgenic mouse T cells; activation, % (series mostly up to about 46 µM); 0.065% of 360,000 active; in the data active means activation above about 50%; inconclusive means mostly about 30% to 49%; further: 0% is about no effect
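Unstimulated transgenic mouse T cells preincubated 60 min with compound, then stimulated with anti-CD3/anti-CD4-coated beads plus anti-CD28 for 18 h at 37 degrees C. IL-2 response read as EGFP and DsRed fluorescence by plate cytometry.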
Giardia killer – Small Molecules that selectively kill Giardia lamblia: qHTS; 0.15% of 340,000 active; activity change, % at 7.66 µM, hits read low; Giardia lamblia trophozoite viability; in the data active means activity change below about -80%; inconclusive means between about -30% and that limit;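 further: parasites exposed to compound for two days anaerobically before the ATP read; on the % scale 0 is the no-effect control and ±100 the full control effect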
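Anaerobic 48 hrs incubation at 37 deg C of 100 trophozoites/well with test compounds; ATPLite 1-Step luminescence, 15-30 min RT, reports cellular ATP as viability.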
NPSR antagonist – qHTS Assay for Antagonists of the Neuropeptide S Receptor: cAMP Signal Transduction; Q6W5P4; CHO-NPSR cells, cAMP TR-FRET, antagonist mode; Potency, µM (titrated, usually from 38.3 µM), for the others: top-dose activity change, negative = inhibition, hits mostly inhibitors; 1% of 220,000 active; further: potency means the concentration at half of the fitted maximal effect; on the % scale 0 is the no-effect control and ±100 the full control effect; nearly all actives have a fitted effect of over 50% in size
Target sequence (Q6W5P4 whole entry, looked up): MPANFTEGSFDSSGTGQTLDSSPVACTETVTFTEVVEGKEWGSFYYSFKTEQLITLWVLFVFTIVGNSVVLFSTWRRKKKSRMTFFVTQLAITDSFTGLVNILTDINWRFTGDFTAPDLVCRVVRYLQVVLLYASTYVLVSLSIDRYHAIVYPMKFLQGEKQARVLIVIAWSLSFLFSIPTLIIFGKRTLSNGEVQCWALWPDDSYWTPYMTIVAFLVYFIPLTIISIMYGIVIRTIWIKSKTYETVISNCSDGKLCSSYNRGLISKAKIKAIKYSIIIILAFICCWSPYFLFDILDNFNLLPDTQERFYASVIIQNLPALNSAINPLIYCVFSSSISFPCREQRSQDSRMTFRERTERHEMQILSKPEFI
BRCA1 expr act – qHTS Assay to Identify Small Molecule Activators of BRCA1 Expression; MCF7-BRCA1-FFLuc reporter, luminescence, 48 h; response scale: scaled: vehicle 0%, 10 µM genistein 100%; Potency, µM (highest dose often 46.1 µM), for inactives: top-dose activation, most hits filed as activators; 1.1% of 380,000 active; further: potency means the concentration at half of the fitted maximal effect; nearly all actives have a fitted effect of over 80% in size
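Luminescence from a BRCA1-driven firefly luciferase in MCF7 cells was read after 48 h compound exposure at 37 C. Data normalized against DMSO and a 10microM genistein activation control, then curve-fitted across the titration.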
* hit, by the source's call; ? = inconclusive; . = no result shown; [ ] = remark or other dose. Unless noted, the call rests on the fitted dose curve; in most records, active means well fitted curve in the direction sought with a large enough effect; inconclusive means small, poorly fitted or top-dose-only effect, or another doubt; inactive means no such curve, though single readings can be large; an effect the other way counts as inactive or inconclusive.

SMILES | RXFP1 antag | RXFP1 agonist | IL-2 act | Giardia killer | NPSR antagonist | BRCA1 expr act
Cc1ccc(N2C(=O)CS(=O)(=O)C23C(=O)N(Cc2ccccc2F)c2ccccc23)cc1Cl (stereo not given) | . | 0% | . | . | . | -3%
CCCCCn1c(=O)[nH]c2cc(C(=O)N3CCN(c4cccc(Cl)c4)CC3)ccc2c1=O | . | 3% | . | . | . | 0%
Oc1[nH]c2ccccc2c1N=Nc1ccc(F)cc1 | -9 | 1% | 191* | 11 | -2% | 14%
Cc1ccc(CNC(=O)C2CCN(S(=O)(=O)c3c(C)noc3/C=C/c3c(C)cc(C)cc3C)CC2)cc1 | 10 | 1% | . | . | . | .
CS(=O)(=O)Nc1ccc(C2=NN(S(C)(=O)=O)C(c3ccc4c(c3)OCO4)C2)cc1 (stereo not given) | 18 | 3% | 1 | 26 | -1% | 4.5µM*
Nc1c(C(=O)Nc2ccccc2F)sc2nc(Cc3ccccc3)cc(C(F)(F)F)c12 | 12 | 8% | 51* | 0 | ? | 1%
Nc1nc(SCc2ccccc2)sc1C(=O)N1CCCCC1 | 6 | . | -3 | . | . | 2.2µM*
CN(C)CCCOC1(Cc2ccccc2)CCCCCC1 | -7 | . | . | . | . | .
CC(C)c1cc(C(N)=O)c(NC(=O)c2cccc(COc3ccc(Cl)cc3)c2)s1 | -8 | 1% | -1 | -23 | 10µM* | ?
Cc1nc(-c2ccc3c(c2)OCCCO3)cs1 | -8 | 1% | -1 | 4 | -5% | 2.5µM*
Cc1ccccc1-c1nc(Cc2ccccc2)no1 | -12 | 0% | -2 | 13 | -19%[46.1 µM] | 10µM*
O=C(NC1CCCC1)c1cc(-c2ccccc2Cl)on1 | -20 | 1% | 0 | -22 | . | ?
NC(=O)c1c(NC(=O)c2noc3c2CCCC3)sc2c1CCCC2 | -10 | 1% | . | . | . | .
COC(=O)c1sc(NC(=S)NC(=O)c2cccc(C)c2)nc1C | 0 | 1% | 0 | -11 | -26% | 4%
O=C(CCNC(=O)c1ccccc1Cl)NCCCSc1ccccc1 | 9 | -4% | 0 | 7 | . | 2%
Cc1ccc2oc(C(=O)Nc3ccc(S(=O)(=O)Nc4onc(C)c4C)cc3)c(C)c2c1 | -8 | 0% | 4 | 12 | . | 11µM*
CCN(CC)S(=O)(=O)c1ccc(Cl)c(NC(=O)CSc2cccc[n+]2[O-])c1 | -1 | 25µM* | 3 | -7 | 1%[7.67 µM] | 6%
Cc1cccc(NC(=O)c2ccc3snnc3c2)c1C | . | -1% | . | . | . | 7%
O=[N+]([O-])c1ccc(N/N=C/c2ccccc2)c(F)c1 | -10 | 4% | 0 | -5 | -28% | 8.9µM*
O=c1oc(-c2cccs2)nc2sc3c(c12)CCCCC3 | 1 | 0% | -1 | -7 | -6%[46.1 µM] | 10µM*
O=C(Nc1cccc2ccccc12)c1ccc([N+](=O)[O-])s1 | 5 | 1% | -2 | -89* | -5% | -81%
CC(C)C(=O)Nc1nc2c(ncn2[C@H]2CC(O)[C@@H](CO)O2)c(=O)[nH]1 (stereo not given in full) | . | . | . | -9 | . | -67%
CCOC(=O)c1c(NC(=O)COc2cccc(C)c2C)sc2c1CCC(CC)C2 (stereo not given) | 0 | 2% | . | . | . | .
O=C(Nc1ccc2c(c1)Cc1cc([N+](=O)[O-])ccc1-2)C(F)(F)F | -10 | . | 0 | -5 | . | 4µM*
O=C(Nc1ccc(Cl)c(Cl)c1)c1ccc(Cl)c(Cl)c1 | 3 | 17% | -1 | -10 | 3% | 29%
CN(CCc1ccccn1)C(=O)CCc1nnc(CCCc2ccccc2)o1 | 8 | 1% | -2 | 0 | 4% | 13µM*
COc1cc2nc(N3CCCCC3)nc(NC3CC3)c2cc1OC | . | . | . | . | . | 0%
Cn1/c(=N\NC(=O)c2ccccc2Cl)sc2ccccc21 | 2 | -4% | 0 | -21 | 0% | 11µM*
